High-throughput results: PubChem BioAssay, National Center for Advancing Translational Sciences (NCATS)
Sfp inh: qHTS Assay for Inhibitors of Bacillus subtilis Sfp phosphopantetheinyl transferase (PPTase). 3.5% of 310,000 active. Biochemical Sfp PPTase activity, qHTS. Potency, µM, most hits filed as inhibitors;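 note: the enzyme is Sfp with the accession as filed and its product quenches rhodamine fluorescence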
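After 15 min at room temperature with compound, 15 nM Sfp received 5 uM rhodamine-CoA plus 12.5 uM BHQ-2-ybbR (50 mM Hepes pH 7.6, 10 mM MgCl2). Rate came from the fluorescence difference over 30 min, ex 525/em 598 nm.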
Gal4-VP16 FLuc: VP16 counterscreen qHTS for inhibitors of ROR gamma transcriptional activity | Drosophila S2 Gal4-VP16 UAS-luciferase, luminescence, 20 h | Potency, µM (top dose mostly 53.6 µM), hits mostly inhibitors | 3.5% of 310,000 active | AID 2546, 2010;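 note: Gal4-VP16 expression switched on by copper sulfate through the metallothionein promoter; nearly all actives have a fitted effect of over 50% in size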
PLK1 PBD block: qHTS for Inhibitors of PLK1-PDB (polo-like kinase 1 - polo-box domain): Primary Screen; Potency, µM, hits mostly inhibitors; 2.8% of 360,000 active; Serine/threonine-protein kinase PLK1 (Homo sapiens), P53350; AID 720504, 2013; Plk1 PBD binding of FITC phosphopeptide, fluorescence polarization; note: series mostly up to about 57 µM; nearly all actives have a fitted effect of over 65% in size
ALDH1A1 inh: qHTS Assay for Inhibitors of Aldehyde Dehydrogenase 1 (ALDH1A1) | 7.3% of 220,000 active | Aldehyde dehydrogenase 1A1 (Homo sapiens), P00352 | Potency, µM (titrated, usually from 75.3 µM), usual class: inhibitors | Purified ALDH1A1, NADH fluorescence, propionaldehyde substrate; active = well fitted inhibition curve with a large enough effect, not every such curve was filed as active; inconclusive = small, poorly fitted or top-dose-only effect, or another doubt; inactive = no such curve, though single readings can be large or run the other way
Target sequence (P00352 whole entry, looked up): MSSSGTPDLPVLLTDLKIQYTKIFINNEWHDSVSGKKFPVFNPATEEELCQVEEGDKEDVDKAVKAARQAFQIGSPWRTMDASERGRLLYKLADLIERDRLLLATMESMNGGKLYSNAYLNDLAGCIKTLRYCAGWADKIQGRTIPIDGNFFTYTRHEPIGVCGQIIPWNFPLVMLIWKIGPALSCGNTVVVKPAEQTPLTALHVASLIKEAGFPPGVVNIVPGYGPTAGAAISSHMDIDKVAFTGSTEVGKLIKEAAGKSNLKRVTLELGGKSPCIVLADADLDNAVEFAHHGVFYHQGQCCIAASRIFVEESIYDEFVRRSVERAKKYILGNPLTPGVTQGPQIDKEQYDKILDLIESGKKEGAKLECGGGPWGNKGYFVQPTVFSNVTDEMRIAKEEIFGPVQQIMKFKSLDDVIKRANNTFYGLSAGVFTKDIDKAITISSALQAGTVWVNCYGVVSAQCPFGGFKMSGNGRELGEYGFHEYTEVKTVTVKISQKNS
RORg inh: qHTS for inhibitors of ROR gamma transcriptional activity; AID 2551, 2010; Drosophila S2 Gal4-RORgamma UAS-luciferase reporter, 20 h; Potency, µM (top dose mostly 53.6 µM), actives largely listed as inhibitors; 5.4% of 310,000 active; note: nearly all actives have a fitted effect of over 60% in size
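Drosophila Schneider cells stably carrying a metallothionein-driven Gal4 DBD–ROR gamma fusion and a UAS-Photinus luciferase reporter were exposed to compound for 1 hr, then induced with copper sulfate (700 uM final) for 20 hr at ambient temperature before luminescence reading.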
Of the large screens only hits and unclear results are named; the others gave an inactive call. Rows were chosen to be rich in hits. Some 12% of all compounds tested hit in one or more screens of this group. Unless noted, calls come from the whole dose curve; as a rule, active = well fitted curve in the direction sought with a large enough effect; inconclusive = small, poorly fitted or top-dose-only effect, or another doubt; inactive = no such curve, though single readings can be large; an effect the other way counts as inactive or inconclusive.

NC(=O)C1CCN(C(=O)CCCCCn2c(=O)[nH]c3ccsc3c2=O)CC1	ALDH1A1 inh inconclusive
O=S1(=O)N=C(N/N=C/c2ccco2)c2ccccc21	Gal4-VP16 FLuc inconclusive, RORg inh 7.9µM
CCOC(=O)C1CCCN(Cc2nc(N)nc(Nc3ccc(OC)cc3)n2)C1 (stereo not drawn)	PLK1 PBD block 27µM
Cc1ccc(Cn2cc(SCC(=O)Nc3nccs3)c3ccccc32)cc1	Sfp inh inconclusive, ALDH1A1 inh inconclusive
CC(Sc1ccc(S(=O)(=O)N2CCOCC2)cc1[N+](=O)[O-])C(=O)O (stereo not drawn)	ALDH1A1 inh inconclusive
COc1ccc(-n2c(=O)c(CCc3ccccc3)nc3cnc(OC)nc32)cc1	none (no result: PLK1 PBD block)
COc1ccc(-c2cc(C3CCNCC3)[nH]n2)cc1	none (no result: ALDH1A1 inh)
O=C(CC1S/C(=N/N=C/c2ccco2)NC1=O)Nc1cccc(Cl)c1Cl (stereo not drawn)	Sfp inh inconclusive, Gal4-VP16 FLuc inconclusive, RORg inh 20µM
COc1cc2nc(=S)n3[nH]c(CCn4nc(C)cc4C)nc3c2cc1OC	Sfp inh inconclusive, Gal4-VP16 FLuc 0.089µM, ALDH1A1 inh inconclusive, RORg inh 0.056µM
CCc1ccc(S(=O)(=O)/N=C2\C=C(NS(=O)(=O)c3ccccc3)C(=O)c3ccccc32)cc1	PLK1 PBD block 21µM (no result: ALDH1A1 inh)
Cc1cc2c(cc1Cl)C(c1ccccc1C)CC(=O)O2 (stereo not drawn)	ALDH1A1 inh inconclusive (no result: PLK1 PBD block)
CCc1ccc(NCCC(=O)c2ccc(Br)cc2)cc1	none
COc1ccc(C2NC(=O)C(C#N)=C(S)N2c2cccc(C)c2)cc1OC (stereo not drawn)	Sfp inh 32µM, PLK1 PBD block inconclusive, ALDH1A1 inh inconclusive, RORg inh inconclusive
COc1cccc(NC(=S)NC(=O)Cc2ccc(Cl)cc2)c1	Gal4-VP16 FLuc 7.1µM, RORg inh 7.1µM (no result: ALDH1A1 inh)
O=C(O)c1ccc(NS(=O)(=O)c2ccsc2C(=O)O)c(O)c1	Sfp inh inconclusive (no result: PLK1 PBD block)
Cc1cccc(N2CN(Cc3cccnc3)CNC2=S)c1	none
COc1ccc(-c2nc(S(=O)(=O)c3ccccc3)c(N3CCOCC3)o2)cc1	ALDH1A1 inh 22µM
O=C(Nc1ccccc1)c1cc(C2CCCCN2C(=O)c2ccc3c(c2)CCO3)on1 (stereo not drawn)	none (no result: Sfp inh, Gal4-VP16 FLuc, ALDH1A1 inh, RORg inh)
CCOC(=O)C(=Cc1ccccc1)C(=O)OCC	Gal4-VP16 FLuc 13µM, RORg inh 13µM (no result: PLK1 PBD block, ALDH1A1 inh)
Cc1ccc([C@@H]2[C@@H]3C(=O)N(C)C(=O)[C@@H]3[C@]3(C)C(=O)N(Cc4ccc(-c5ccccc5)cc4)CC(=O)N23)o1	Sfp inh 50µM (no result: ALDH1A1 inh)
CCn1c(-c2cc(-c3cc(OC)ccc3OC)nc3ccccc23)n[nH]c1=S	ALDH1A1 inh inconclusive, RORg inh 8.9µM
CCOC(=O)CC1Sc2ccccc2NC1=S (stereo not drawn)	Sfp inh 40µM, Gal4-VP16 FLuc inconclusive, ALDH1A1 inh 7.9µM, RORg inh 3.5µM
O=C(O)c1ccccc1N1C(=O)c2cccc3cccc(c23)C1=O	none (no result: ALDH1A1 inh)
O=C1C2C3C=CC(C4CC34)C2C(=O)N1/N=C/c1ccc([N+](=O)[O-])o1 (stereo not drawn)	Gal4-VP16 FLuc 10µM, ALDH1A1 inh 3.2µM, RORg inh 13µM
CCCCN1C(=S)NC[C@@H]1Cc1ccc(O)cc1	none (no result: ALDH1A1 inh)
Cc1ccc2nc(NC(=O)CNS(=O)(=O)c3ccc(Br)s3)sc2c1	none
C=C(C(C)=O)C(O)c1ccccc1 (stereo not drawn)	none (no result: PLK1 PBD block)
O=C(C1=C(O)/C(=C/c2ccc(O)cc2)CCC1)C(F)(F)F	Gal4-VP16 FLuc inconclusive, ALDH1A1 inh 0.079µM, RORg inh inconclusive
Oc1cc2c(cc1CN1CCc3ccccc3C1)OCO2	PLK1 PBD block inconclusive (no result: ALDH1A1 inh)
CCc1cc2c(c(CC)n1)CCC(=O)N2Cc1ccc(-c2ccccc2-c2nn[nH]n2)cc1	none (no result: PLK1 PBD block)
Oc1ccc(/C=N/n2c(-c3ccccc3)n[nH]c2=S)cc1Br	RORg inh inconclusive (no result: ALDH1A1 inh)
O=C1CCc2cc(S(=O)(=O)NC(Cc3ccccc3)C(=O)NCC3CCCO3)ccc2N1 (stereo not drawn)	ALDH1A1 inh inconclusive, RORg inh 7.9µM
O=C(O[C@@H]1OC2COC(=O)c3cc(O)c(O)c(O)c3-c3c(cc(O)c(O)c3O)C(=O)O[C@@H]([C@H]1O)[C@@H]2O)c1cc(O)c(O)c(O)c1	Sfp inh 4.5µM, PLK1 PBD block 9.5µM
Cn1c(SCC(=O)N/N=C/c2ccc([N+](=O)[O-])s2)nnc1-c1ccccc1	Gal4-VP16 FLuc 20µM, RORg inh 11.2µM
CN(C)c1ccc(/C=[N+](\[O-])C2N(c3ccccc3)C(=S)SC2(C)C)cc1 (stereo not drawn)	ALDH1A1 inh 22µM
